From PubChem BioAssay (NCATS)
Results filed as inconclusive are left out. Activity calls are given as the source filed them. Calls come from the whole dose curve; as a rule, active = well fitted inhibition curve with a large enough effect; inconclusive = small, poorly fitted or top-dose-only effect; inactive = flat fitted curve, though single readings scatter.

biological target: Ubiquitin carboxyl-terminal hydrolase 1 (Homo sapiens) (UniProt O94782); experiment: Inhibitors of USP1/UAF1: Pilot qHTS (AID 504865); settings: purified USP1/UAF1, Ub-rhodamine cleavage fluorescence; series mostly up to 54.9 µM; activity change, negative = inhibition: at the top concentration; note: nearly all actives have a fitted effect of over 35% in size;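 for activity change, negative = inhibition: rhodamine fluorescence freed from ubiquitin-rhodamine substrate followed over time; top concentration of the series differs between compounds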
Text: Deubiquitinating enzymes (DUBs) are a class of enzymes that can cleave isopeptide bond formed between the C-terminal carboxylate of ubiquitin and a lysine side-chain amino group on the target protein. Among them, ubiquitin specific proteases (USPs) constitute the largest DUB family. Human USPs are emerging as promising targets for pharmacological intervention because of their connection to a number of human diseases, including prostate, colon and breast cancer (1, 2), pediatric acute lymphoblastic leukemia (3), and familial cylindromatosis (4). The advantage of inhibiting USPs lies in the potential specificity of therapeutic intervention that can lead to better efficacy and reduce nonspecific side effects.
In a collaboration between the University of Delaware and the NIH Chemical Genomics Center, a high-throughput screen assay was developed to screen for USP1/UAF1 inhibitors. This miniaturized assay has a fluorescent read-out and is used to screen the NIH Molecular Libraries Small Molecule Repository (MLSMR) in order to identify a small molecule that inhibits USP1.
NIH Chemical Genomics Center [NCGC]
NIH Molecular Libraries Probe Centers Network [MLPCN]
Assay Submitter (PI): Zhihao Zhuang, University of Delaware
1. Priolo, C., et al. (2006) The isopeptidase USP2a protects human prostate cancer from apoptosis. Cancer Res 66, 8625-8632
2. Popov, N., et al. (2007) The ubiquitin-specific protease USP28 is required for MYC stability. Nat Cell Biol 9, 765-774
3. De Pitta, C., et al. (2005) A leukemia-enriched cDNA microarray platform identifies new transcripts with relevance to the biology of pediatric acute lymphoblastic leukemia. Haematologica 90, 890-898
4. Kovalenko, A., et al. (2003) The tumour suppressor CYLD negatively regulates NF-kappaB signalling by deubiquitination. Nature 424, 801-805
3 microliters of reagents (buffer in columns 3 and 4 as negative control and 1nM USP1/UAF1 complex in columns 1, 2, and 5-48) are dispensed into Greiner black solid bottom 1536-well assay plates. Compounds are then transferred via Kalypsys pin tool equipped with 1536-pin array (10nl slotted pins, V&P Scientific, San Diego, CA). Following an incubation step of 15 min at room temperature, 1ul of Ub-Rho substrate (150nM final concentration) is added to initiate the reaction. The plates are immediately centrifuged at 1000 rpm for 15 seconds, and subsequently transferred to a ViewLux high-throughput CCD imager (PerkinElmer) wherein kinetic measurements of fluorescence are acquired using 480 nm excitation/540 nm emission filter set (6 reads every 60 seconds, see Table 1). All reagents are diluted in an assay buffer consisting of 50mM HEPES (pH 7.8), 0.5mM EDTA, 0.1 mg/ml BSA, 1mM TCEP, and 0.01% Tween-20.
% is set by controls: 0 for no effect and ±100 for the full control effect; potency is the fitted concentration of half-maximal effect.

Chain of Ubiquitin carboxyl-terminal hydrolase 1 (Homo sapiens) (O94782 whole entry, looked up): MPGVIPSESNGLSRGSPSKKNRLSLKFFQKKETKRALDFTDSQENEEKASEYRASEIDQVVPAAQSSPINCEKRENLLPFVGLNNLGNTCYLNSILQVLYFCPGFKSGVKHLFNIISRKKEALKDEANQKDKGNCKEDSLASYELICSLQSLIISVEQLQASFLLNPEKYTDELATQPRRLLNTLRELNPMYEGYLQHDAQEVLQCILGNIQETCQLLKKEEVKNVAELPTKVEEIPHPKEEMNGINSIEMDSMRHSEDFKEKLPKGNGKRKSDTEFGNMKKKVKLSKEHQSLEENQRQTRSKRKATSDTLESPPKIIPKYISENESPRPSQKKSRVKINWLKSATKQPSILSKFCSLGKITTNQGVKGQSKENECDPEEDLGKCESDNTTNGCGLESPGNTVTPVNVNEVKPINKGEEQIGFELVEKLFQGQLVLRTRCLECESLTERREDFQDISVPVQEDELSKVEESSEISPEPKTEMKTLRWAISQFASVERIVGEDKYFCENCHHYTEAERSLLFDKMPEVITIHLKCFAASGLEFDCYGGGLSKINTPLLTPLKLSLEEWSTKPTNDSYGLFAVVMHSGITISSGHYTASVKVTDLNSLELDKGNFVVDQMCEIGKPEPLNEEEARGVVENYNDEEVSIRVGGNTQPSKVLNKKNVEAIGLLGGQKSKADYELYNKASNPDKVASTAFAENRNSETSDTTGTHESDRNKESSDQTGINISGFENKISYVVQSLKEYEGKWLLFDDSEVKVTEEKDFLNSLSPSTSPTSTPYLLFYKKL

SMILES | activity change, negative = inhibition | Potency
COc1ccccc1-c1cncnc1N(C)Cc1ccco1 | -10.7% (inactive) | –
Cc1nc2cnc(N3CCN(C)CC3)nc2n(C2CC2)c1=O | -8.8% (inactive) | –
CCCCCC/C=C\CCCCCCCc1cccc(O)c1C(=O)O | – | 79.4 µM (active)
COc1ncc2nc(C)c(=O)n(-c3ccccc3)c2n1 | -10.3% (inactive) | –
COC(=O)C1OC(=O)C2OC23[C@]2(C)C(O)CC4C(C)(C)C(OC(C)=O)CC(OC(C)=O)[C@@]4(C)C2CC[C@@]13C (stereo not given in full) | – | inactive
CN1CCc2cccc3c2[C@@H]1Cc1ccc(O)c(O)c1-3 | – | inactive
Cc1noc(C)c1-c1nccc(N(C)Cc2ccco2)n1 | -14.7% (inactive) | –
FC(F)(F)c1ccccc1-c1ccc2ncnc(NC3CC3)c2c1 | -17.4% (inactive) | –
CC(C)NC[C@H](O)c1cc(O)cc(O)c1 | 5.45% (inactive) | –
Cc1cnc(CNc2ncnc3ccc(-c4cccc(NS(C)(=O)=O)c4)cc23)cn1 | -7.92% (inactive) | –
CN1C(CC(=O)c2ccccc2)CCCC1CC(O)c1ccccc1 (stereo not given) | -2.2% [at 114 µM] (inactive) | –
CN1CCN(c2ncncc2-c2ccoc2)CC1 | -24% (inactive) | –
Cc1noc(C)c1-c1nccc(NCc2ccccc2)n1 | – | 25.1 µM (active)
Cc1cccc(C)c1OC[C@H](C)N | 8.67% (inactive) | –
Cc1cccc(CNc2ccnc(-c3ccccc3C(F)(F)F)n2)c1 | – | 3.98 µM (active)
CN(C)c1ncc2nc(-c3ccc(Cl)cc3)c(=O)n(-c3ccccc3)c2n1 | -5.31% (inactive) | –
COCCn1c(=O)c(-c2cc(F)cc(F)c2)nc2cnc(N(C)C)nc21 | -9.74% (inactive) | –
O=c1c(-c2cc(F)cc(F)c2)nc2cnc(N3CCOCC3)nc2n1CCc1ccccc1 | -7.75% (inactive) | –
COc1cccc(Cn2c(=O)c(-c3cn(C)c4ccccc34)nc3cnc(OC)nc32)c1 | -7.29% (inactive) | –
CN1CCCC[C@@H]1CCN1c2ccccc2Sc2ccc(S(C)=O)cc21 (stereo not given in full) | – | inactive

SMILES | activity change, negative = inhibition | Potency
COc1ccccc1CNc1nc(-c2ccc3c(c2)OCO3)nc2ccccc12 | -17.9% (inactive) | –
CN(C)Cc1ccccc1-c1cc(N(C)C)ncn1 | -8.47% [at 114 µM] (inactive) | –
CCNc1ncc2nc(CCc3ccccc3)c(=O)n(C[C@H]3CCCO3)c2n1 | -7.36% (inactive) | –
COc1ccc2[nH]cc(CCNc3cc(-c4c(C)noc4C)ncn3)c2c1 | -9.55% (inactive) | –
COCCn1c(=O)c(-c2cccs2)nc2cnc(N3CCN(C)CC3)nc21 | -12.1% (inactive) | –
COc1ccc2[nH]cc(CCNc3ncnc4ccc(-c5ccc6c(c5)OCO6)cc34)c2c1 | -13% (inactive) | –
N#Cc1cccc(-c2nccc(NCc3cccnc3)n2)c1 | -11.5% (inactive) | –
Cc1ccccc1-c1ccc2ncnc(NCc3cccs3)c2c1 | – | 14.1 µM (active)
CN=C1N[C@H](c2ccccc2)N(c2ccccc2)S1 | -13.9% [at 114 µM] (inactive) | –
COc1cccc(Cn2c(=O)c(CCc3ccccc3)nc3cnc(N4CCOCC4)nc32)c1 | -9.47% (inactive) | –
COc1ccc(-c2nc3cnc(OC)nc3n(-c3ccc(OC)cc3)c2=O)cc1 | -9.97% (inactive) | –
CN(C)C(=O)c1ccc(-c2cncnc2-n2ccnc2)cc1 | -18.7% (inactive) | –
Cc1cnc(CNc2ncnc3ccc(-c4cccc(C#N)c4)cc23)cn1 | -14.3% [at 114 µM] (inactive) | –
Cc1nc2cnc(Nc3ccccc3)nc2n(C[C@H]2CCCO2)c1=O | -11.4% (inactive) | –
COc1ncc2nc(-c3ccc(Cl)cc3)c(=O)n(C)c2n1 | -10.2% (inactive) | –
Cc1cnc(CNc2cc(-c3ccc4c(c3)OCO4)ncn2)cn1 | -14.5% (inactive) | –
COc1ccccc1CNc1cc(-c2ccoc2)ncn1 | -10.6% (inactive) | –
Cc1cnc(CNc2ncncc2-c2ccc3c(c2)OCO3)cn1 | -6.15% (inactive) | –
c1ncc(-c2ccc3c(c2)OCO3)c(NCCc2cnc[nH]2)n1 | 0.838% [at 114 µM] (inactive) | –
Cc1noc(C)c1-c1nccc(N2CCN(C)CC2)n1 | -12.9% (inactive) | –
